Source: PubChem (several laboratories)
This is a sample that favours compounds with a hit; in the whole collection about 2.5% have one here.
Jurkat NFkB inh: lowers PMA/ionomycin-induced NF-kB signal in Jurkat cells | PMA/ionomycin-induced NF-kB luciferase reporter, luminescence | inhibition, % at 4 µM | hit rate 0.53% among 330,000 | AID 435003; in the data active means inhibition above about 50%
ANO1 block: mouse TMEM16A channel inhibition, primary screen. HEK293 TMEM16A/YFP iodide influx fluorescence, ionomycin. normalized B-score (activity score, 25-100; higher = stronger inhibition) at 10 µM. hit rate 1.2% among 310,000;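 active means ratio plate-corrected score three or more library SD toward inhibition, starting fluorescence score within five deviations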;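 further: score derived from kinetic fluorescence span divided by baseline fluorescence per well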
ANO1 activ: activates or potentiates the mouse TMEM16A chloride channel. Q8BHY3. HEK293 TMEM16A/YFP-H148Q/I152L, iodide quench fluorescence; stronger effect = lower value. B-score at 10 µM. hit rate 0.3% among 340,000. AID 623877;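 active means fluorescence-ratio B-score plate-corrected deviation score at least 3 library SD below zero, with starting fluorescence score within 5 deviations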;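 further: channel opened by trigger with iodide after compound preincubation; score built on the fluorescence ratio of max minus min over baseline; more negative score means more quench and so TMEM16A activation or potentiation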
aSyn UTR inh: MLPCN primary screen, SNCA 5' untranslated region | inhibition, % (tested at 7.5 µM) | hit rate 0.82% among 300,000 | AID 1813 | alpha-synuclein 5'UTR reporter, inhibitor activity; in the data active means inhibition above about 60%;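 further: H4 neuroglioblastoma cells stably carrying SNCA 5'UTR luciferase fusion; 0% = DMSO wells and 100% = positive control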
697 NFkB inh: lowers PMA/ionomycin-induced NF-kB signal in 697 B cells | hit rate 0.33% among 330,000 | inhibition, % at 4 µM | 697 B-cell NF-kB luciferase reporter, 16 h; in the data active means inhibition above about 35%
KLF5 inhibitor: suppresses KLF5 promoter-driven expression; DLD-1 KLF5 promoter-luciferase reporter, luminescence; inhibition, % at 5 µM; hit rate 0.23% among 290,000;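 active means inhibition above a per-plate limit of that plate's mean compound inhibition plus 3 SD, cut at about 60% in these data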;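 further: 0% = DMSO wells and 100% = LY294002 at 200 µM; higher means less KLF5 promoter-driven luciferase light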
TMEM16A reconf: re-confirmation of mouse TMEM16A chloride channel inhibitors; shares compounds with ANO1 block; HEK293 TMEM16A/YFP-H148Q, iodide quench fluorescence; ionomycin added to raise cell calcium; inhibition, % at 10 µM; hit rate 39% among 2,300; AID 652189;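 active means mean duplicate percent inhibition, scaled so buffer wells are 0 and the reference blocker 100, over three buffer SD above buffer mean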
HEK293 Ca mobil: calcium mobilization counter-screen hit for TMEM16A inhibitor series; shares compounds with ANO1 block; AID 652231; TMEM16A/YFP HEK293, Fluo4 calcium mobilization; calcium response (% of ionomycin), % at 10 µM; hit rate 2% among 2,300;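 active means duplicate-averaged calcium signal over 20% of the ionomycin maximum, relative to buffer baseline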;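 further: each well's signal is peak minus trough fluorescence divided by its pre-addition baseline; 0% = buffer wells and 100% = ionomycin wells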
YFP-HEK293 quench: parental YFP-HEK293 iodide quench counter-screen activity; shares compounds with ANO1 block; ionomycin; YFP ratio F(max-min)/F0 at 10 µM; 2,300 tested, under 10 active; AID 652233;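 active means yellow fluorescent protein signal ratio exceeding the buffer control mean by over 5 SD of those controls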;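 further: ratio is mean of duplicate wells from kinetic YFP trace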
ClC-1 rat inh: blocks the rat ClC-1 voltage-dependent chloride channel | 2,300 tested, under 10 active | shares compounds with ANO1 block | ratio percent, % at 10 µM | CHO ClC-1-YFP, iodide influx fluorescence quench; iodide control reads 0, buffer control 100;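 active means duplicate-mean ratio percent above the mean of iodide-only control wells, which defines zero, plus 5 of their SD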;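 further: higher percent means stronger block of ClC-1 iodide influx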
Target sequence (P35524 whole entry, looked up): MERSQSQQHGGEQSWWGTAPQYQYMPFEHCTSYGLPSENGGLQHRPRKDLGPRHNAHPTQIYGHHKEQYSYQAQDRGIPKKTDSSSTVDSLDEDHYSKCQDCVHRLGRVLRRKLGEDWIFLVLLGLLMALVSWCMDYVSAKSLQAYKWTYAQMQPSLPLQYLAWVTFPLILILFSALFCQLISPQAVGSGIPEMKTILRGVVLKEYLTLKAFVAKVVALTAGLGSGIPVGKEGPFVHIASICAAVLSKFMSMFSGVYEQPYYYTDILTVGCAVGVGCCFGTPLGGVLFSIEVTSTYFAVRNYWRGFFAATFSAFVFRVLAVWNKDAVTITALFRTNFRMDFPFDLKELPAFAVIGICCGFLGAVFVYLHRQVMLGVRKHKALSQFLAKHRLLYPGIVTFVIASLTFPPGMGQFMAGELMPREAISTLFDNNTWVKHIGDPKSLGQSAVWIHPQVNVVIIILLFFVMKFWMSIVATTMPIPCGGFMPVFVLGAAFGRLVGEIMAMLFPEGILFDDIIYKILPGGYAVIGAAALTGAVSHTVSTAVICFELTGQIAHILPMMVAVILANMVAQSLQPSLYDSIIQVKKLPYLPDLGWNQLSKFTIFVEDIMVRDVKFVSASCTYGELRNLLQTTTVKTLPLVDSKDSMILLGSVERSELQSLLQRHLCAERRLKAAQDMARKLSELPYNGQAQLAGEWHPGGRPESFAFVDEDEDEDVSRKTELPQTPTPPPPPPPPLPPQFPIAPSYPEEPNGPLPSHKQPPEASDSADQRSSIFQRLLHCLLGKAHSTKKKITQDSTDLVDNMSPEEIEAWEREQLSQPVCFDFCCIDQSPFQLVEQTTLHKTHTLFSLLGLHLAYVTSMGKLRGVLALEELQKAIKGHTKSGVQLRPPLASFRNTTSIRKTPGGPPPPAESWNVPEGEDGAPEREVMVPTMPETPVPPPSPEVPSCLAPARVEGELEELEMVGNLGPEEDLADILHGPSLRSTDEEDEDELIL
Active calls of the source: *; i = inactive; x = no result shown.

SMILES | Jurkat NFkB inh | ANO1 block | ANO1 activ | aSyn UTR inh | 697 NFkB inh | KLF5 inhibitor | TMEM16A reconf | HEK293 Ca mobil | YFP-HEK293 quench | ClC-1 rat inh
Cc1cc(C)nc(N2CCN(c3ncnc4c3cnn4Cc3ccc(Cl)cc3Cl)CC2)n1 | 16 | 100* | x | 6 | 12 | x | 28%* | i | -1 | -20
CCC1NC(=O)c2ccccc2N1c1cccc(Cl)c1 (configuration not stated) | -18 | i | i | 6 | -22 | x | x | x | x | x
O=S(=O)(Nc1nnc(-c2ccccc2)s1)c1ccc(Cl)cc1 | -16 | 100* | i | -5 | -21 | -37 | 38%* | i | -0.9 | -18
COc1cc(OC)c(C(=O)OC(C)C(=O)NCc2ccc3c(c2)OCO3)cc1OC (configuration not stated) | 4 | x | i | x | 14 | x | x | x | x | x
O=S(=O)(Nc1nc2ccccc2nc1N1CCN(c2ccccc2F)CC1)c1ccc(Cl)cc1 | -2 | 100* | i | 0 | -2 | -5 | 38%* | i | -0.99 | -10
COc1ccccc1C(=O)N(Cc1nc(-c2ccc(Cl)cc2)no1)C(C)C | 3 | 100* | i | 8 | 11 | -5 | i | i | -0.92 | -3
Cc1cc(Cl)c(S(=O)(=O)N2CCN(c3ccccn3)CC2)cc1OCC(=O)NC1CCCCC1 | 3 | 100* | i | 24 | -24 | 4 | i | i | -1.1 | -5
CCOc1cc(/C=N/N=C(/N)c2nonc2N)cc(Br)c1OCc1ccc(Cl)cc1 | 7 | 100* | i | 1 | 10 | -44 | i | i | -1 | 1
O=C(c1ccccc1Br)N1CCCC(c2nc(-c3cccs3)no2)C1 (configuration not stated) | -3 | 25* | i | -63 | -37 | -52 | 19%* | i | -1 | -15
O=C(Cc1ccccc1)Nc1cc(C(=O)c2ccccc2)ccc1N1CCOCC1 | 0 | 100* | i | 16 | 12 | 0 | i | i | -1.3 | -8
Cc1onc(-c2ccccc2Cl)c1C(=O)Nc1cccc(-c2cn3cccnc3n2)c1 | 25 | 25* | i | x | 19 | -37 | i | i | -0.95 | -8
Cc1ccc(Nc2nc3nonc3[nH]c2=O)cc1Cl | -5 | 100* | i | -72 | -2 | -35 | 40%* | i | -1 | -23
C=CCN1C=C/C(=C\C=C(C#N)C#N)c2ccccc21 | 3 | i | i | 12 | 3 | 33 | x | x | x | x
CCOC(=O)C1=C(COC(=O)[C@@H]2CCCN2S(=O)(=O)c2ccc(C)cc2)NC(=O)NC1C (some centres not stated) | 6 | i | i | 6 | 25 | -17 | x | x | x | x
CC(Oc1ccc(F)cc1)C(=O)Nc1ccc(N2CCOCC2)cc1N1CCOCC1 (configuration not stated) | -2 | i | i | 15 | -2 | x | x | x | x | x
CCCCCSc1nnc(-c2cc(Br)ccc2N)c(=O)[nH]1 | 6 | 25* | i | 16 | -2 | -20 | i | i | -1.2 | -11
Cc1ccc(N2C(=O)/C(=C\c3ccco3)SC2=S)cc1 | 1 | 100* | i | -39 | -13 | -20 | i | i | -1.1 | -13
Cc1ccc(C(=O)O)cc1NC(=S)NC(=O)Cc1ccccc1 | -4 | i | i | 20 | 8 | -7 | x | x | x | x
Cc1ccccc1Cn1cc(S(=O)(=O)c2ccc(C(C)C)cc2)c(=O)c2cc3c(cc21)OCO3 | 4 | i | i | 47 | 7 | x | x | x | x | x
